Experimental findings from PubChem BioAssay (EPA / NIEHS) are described below.

Active and inactive are the calls of the source. The calls were made as follows: active = hit-call score of the fitted dose curve at least 0.9, where 1 is the maximum; inactive = score below 0.9.

Test [1] deals with Transcription factor E2F1 (Homo sapiens) (UniProt Q01094). Put plainly: ATG_E2F_CIS: Attagene CIS-FACTORIAL HepG2 Assay for human E2F Transcription Factor 1 (AID 2282935). The following applies: HepG2 Attagene cis-reporter, E2F reporter RNA transcripts; actives raise or lower the signal. Put shortly: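 Transient MRTU transfection of HepG2; 24 h compound exposure; RNA → oligo(dT) RT → PCR → FAM label → HpaI cut → CE fluorescence. Gain/loss of signal fit against DMSO.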

Test [2] is described as follows: ATG_E_Box_CIS: Attagene CIS-FACTORIAL HepG2 Assay for human Enhancer Box (E-box) (AID 2282936). The note with it: HepG2 E-box cis-reporter transcription, actives raise or lower the signal. Put shortly: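 Transiently transfected HepG2, endogenous TF-driven reporters, 24 h dosing. Readout: RT-PCR plus capillary electrophoresis of fluorescent reporter fragments. Gain or loss of signal fitted bidirectionally against DMSO baseline.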

The nature of test [3]: ATG_M_61_CIS: Attagene CIS-FACTORIAL HepG2 Assay for M61 Transcription Factor (Internal Marker) (AID 2282937). The note with it: HepG2 Attagene CIS-FACTORIAL M61 internal marker reporter; actives raise or lower the signal. Put shortly: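 Human liver HepG2, transient MRTU transfection (cis promoter elements), 24 h compound. Total RNA → oligo(dT) RT → PCR → FAM label → HpaI → CE. Internal background marker; bidirectional fitting, DMSO = baseline.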

The nature of test [4]: ATG_EGR_CIS: Attagene CIS-FACTORIAL HepG2 Assay for human Early Growth Response 1 (EGR1) (AID 2282938). The note with it: HepG2 Attagene CIS-FACTORIAL EGR reporter mRNA; actives raise or lower the signal. Put shortly:
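Transient transfection of human HepG2 with multiple cis-regulated reporter units, chemical exposure 24 h, total RNA isolated. Reverse transcription, PCR, fluorescent labelling and capillary electrophoresis quantify reporter transcripts; activity fitted bidirectionally against DMSO.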

Test [5] can be described thus: ATG_M_19_CIS: Attagene CIS-FACTORIAL HepG2 Assay for M19 Transcription Factor (Internal Marker) (AID 2282939). The note with it: HepG2 Attagene CIS-FACTORIAL M19 internal marker reporter; actives raise or lower the signal. Put shortly:
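HepG2, MRTU transient transfection, 24 h dosing. Total RNA → RT-PCR → 6-FAM primer extension → HpaI digest → CE fluorescence. Bidirectional curve fit, DMSO negative control.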

Test [6] can be described thus: ATG_ERE_CIS: Attagene CIS-FACTORIAL HepG2 Assay for Estrogen Response Element (ERE) (AID 2282940). The following applies: HepG2 ERE cis-reporter, Attagene RNA transcript; actives raise or lower the signal. The procedure, abridged: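 After a 24 h chemical treatment, RNA from reporter-transfected HepG2 cells is reverse-transcribed, PCR-amplified and fluorescently labelled. Fragments separated by capillary electrophoresis give reporter signal; DMSO serves as negative control.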

Test [7] in a line: ATG_Ets_CIS: Attagene CIS-FACTORIAL HepG2 Assay for human Erythroblast Transformation Specific (ETS) (AID 2282941). The following applies: HepG2 ETS cis-reporter transcription, actives raise or lower the signal. The procedure, abridged: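 RT-PCR/capillary electrophoresis fluorescence read-out of reporter mRNA; HepG2 transient multi-reporter transfection; 24 h compound exposure; gain or loss of signal fitted bidirectionally relative to DMSO.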

Test [8] deals with Hepatocyte nuclear factor 3-beta (Homo sapiens) (UniProt Q9Y261). As to the kind of experiment: ATG_FoxA2_CIS: Attagene CIS-FACTORIAL HepG2 Assay for human Forkhead box A2 (FOXA2) (AID 2282942). The note with it: HepG2 cis-reporter transcription factor activity, 24 h; actives raise or lower the signal. Put shortly:
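Transient MRTU transfection of HepG2 liver cells; 24 h treatment; total RNA → oligo(dT) RT → PCR → FAM primer extension → HpaI cut → CE. Bidirectional fit vs DMSO.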

Test [9] is described as follows: ATG_FoxO_CIS: Attagene CIS-FACTORIAL HepG2 Assay for human Forkhead box O (FoxO) (AID 2282943). The following applies: HepG2 Attagene cis-reporter, FoxO element, mRNA; actives raise or lower the signal. The procedure, abridged:
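HepG2 cells transiently transfected with cis-element-driven reporter units report endogenous FoxO activity. After 24 h chemical exposure, reporter mRNA quantified by RT-PCR, fluorescent labeling, HpaI digestion and capillary electrophoresis; bidirectional fit versus DMSO.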

A short description of test [10]: ATG_GATA_CIS: Attagene CIS-FACTORIAL HepG2 Assay for human GATA Binding Protein (AID 2282944). The note with it: HepG2 GATA cis-element reporter, Attagene multiplex mRNA; actives raise or lower the signal. The procedure, abridged:
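Cells: HepG2, transiently transfected with cis-regulated reporter transcription units. Exposure: 24 h. Detection: RT-PCR plus capillary electrophoresis of FAM-labeled fragments. Analysis: bidirectional, DMSO as baseline.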

The nature of test [11]: ATG_GLI_CIS: Attagene CIS-FACTORIAL HepG2 Assay for human Zinc Finger Protein GLI1 (AID 2282945). The following applies: HepG2, Attagene cis-factorial reporter mRNA, GLI element; actives raise or lower the signal. Put shortly:
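Transiently transfected HepG2 cells report endogenous transcription factor activity via cis-element-driven reporter units. After 24 h compound exposure, reporter mRNA was measured by RT-PCR with capillary electrophoresis; bidirectional fitting against DMSO baseline.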

Test [12] concerns the target Bile acid receptor (Homo sapiens) (UniProt Q96RI1). Put plainly: ATG_IR1_CIS: Attagene CIS-FACTORIAL HepG2 Assay for human Nuclear Receptor Subfamily 1 Group H Member 4 (NR1H4), IR1 submotif (AID 2282946). The note with it: IR1 reporter transcription, actives raise or lower the signal. The procedure, abridged:
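Fluorescence of capillary-separated, HpaI-digested RT-PCR reporter products gave IR1-element mRNA induction in HepG2 cells 24 h after dosing. Endogenous transcription factors drove the cis-regulated reporters; activity was fitted bidirectionally against DMSO.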

Test [13] can be described thus: ATG_GRE_CIS: Attagene CIS-FACTORIAL HepG2 Assay for human Glucocorticoid Response Elements (GRE) (AID 2282947). The following applies: HepG2 GRE cis-reporter, Attagene multiplex mRNA; actives raise or lower the signal. Put shortly: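 Read-out: fluorescent reporter-transcript fragments separated by capillary electrophoresis after RT-PCR. Transiently transfected HepG2 cells carrying cis-element-driven reporter units were dosed for 24 h; gain or loss of signal fitted against DMSO control.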

Test [14] can be described thus: ATG_ISRE_CIS: Attagene CIS-FACTORIAL HepG2 Assay for human Interferon Regulatory Factor 1 (IRF1) binding to an Interferon-Stimulated Response Element (ISRE) (AID 2282948). The note with it: HepG2 ISRE cis-reporter (Attagene), mRNA transcription readout; actives raise or lower the signal. Put shortly:
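Read-out: fluorescent RT-PCR products resolved by capillary electrophoresis, reporting endogenous transcription factor activity via ISRE-driven reporter mRNA in transfected HepG2 cells dosed for 24 h; gain or loss fitted relative to DMSO.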

Test [15] can be described thus: ATG_M_32_CIS: Attagene CIS-FACTORIAL HepG2 Assay for M32 Transcription Factor (Internal Marker) (AID 2282949).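 Also: background control marker of the multiplexed CIS panel rather than a real target.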 The note with it: HepG2 Attagene cis-factorial M32 reporter, mRNA; actives raise or lower the signal. Put shortly:
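Using DMSO as baseline, bidirectional curve fits were applied to reporter mRNA signals. These came from transiently transfected HepG2 cells exposed for 24 h, with RNA analysed by RT-PCR, FAM primer extension, HpaI digestion and CE.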

Test [16] in a line: ATG_M_06_CIS: Attagene CIS-FACTORIAL HepG2 Assay for M06 Transcription Factor (Internal Marker) (AID 2282950). The note with it: HepG2 Attagene CIS-FACTORIAL M06 internal marker reporter; actives raise or lower the signal. The procedure, abridged:
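Measured 24 h post-dosing in transiently transfected HepG2 cells, this internal-marker endpoint reports reporter mRNA via RT-PCR with fluorescent primer extension and capillary electrophoresis. DMSO served as negative control and baseline for bidirectional fitting.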

Test [17] has as its target Hepatocyte nuclear factor 6 (Homo sapiens) (UniProt Q9UBC0). As to the kind of experiment: ATG_HNF6_CIS: Attagene CIS-FACTORIAL HepG2 Assay for human Hepatocyte Nuclear Factor 6 (HNF6) (AID 2282952). The note with it: HepG2 Attagene cis-factorial HNF6 reporter transcription; actives raise or lower the signal. Put shortly:
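Readout: fluorescent reporter-transcript fragments resolved by capillary electrophoresis after RT-PCR, reflecting endogenous factor activity in transfected HepG2. Exposure 24 h. Gain or loss of signal fitted bidirectionally against DMSO.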

The nature of test [18]: ATG_MRE_CIS: Attagene CIS-FACTORIAL HepG2 Assay for human Metal Responsive Element (MRE) (AID 2282954). The following applies: HepG2 MRE cis-reporter transcription, Attagene multiplex; actives raise or lower the signal. Put shortly: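 RT-PCR/capillary electrophoresis readout of reporter mRNA, 24 h post-dosing, in HepG2 cells transfected with multiplexed cis-regulated reporter constructs. Gain or loss of signal fitted bidirectionally against DMSO baseline.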

Test [19] addresses Hypoxia-inducible factor 1-alpha (Homo sapiens) (UniProt Q16665). Put plainly: ATG_HIF1a_CIS: Attagene CIS-FACTORIAL HepG2 Assay for human Hypoxia Inducible Factor 1 (HIF1A) (AID 2282951). The following applies: HepG2 Attagene cis-factorial HIF1a reporter transcription; actives raise or lower the signal. The procedure, abridged:
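Transient MRTU transfection of human HepG2 liver cells, 24 h compound treatment, then total RNA isolation, oligo(dT) reverse transcription, PCR amplification, fluorescent labelling and capillary electrophoresis of reporter fragments. Gain or loss relative to DMSO.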

The target in test [20] is Heat shock factor protein 1 (Homo sapiens) (UniProt Q00613). As to the kind of experiment: ATG_HSE_CIS: Attagene CIS-FACTORIAL HepG2 Assay for human Heat Shock Transcription Factor 1 (HSE) (AID 2282953). The following applies: HepG2 HSE cis-reporter, Attagene RNA transcription; actives raise or lower the signal. Put shortly:
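Reporter mRNA induction in HepG2 is measured 24 h after dosing, using transiently transfected multiplexed cis-regulated reporter units. Signal comes from capillary electrophoresis of labelled RT-PCR products, with DMSO as negative control.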

Transcription factor E2F1 (Homo sapiens), sequence (Q01094 whole entry, looked up): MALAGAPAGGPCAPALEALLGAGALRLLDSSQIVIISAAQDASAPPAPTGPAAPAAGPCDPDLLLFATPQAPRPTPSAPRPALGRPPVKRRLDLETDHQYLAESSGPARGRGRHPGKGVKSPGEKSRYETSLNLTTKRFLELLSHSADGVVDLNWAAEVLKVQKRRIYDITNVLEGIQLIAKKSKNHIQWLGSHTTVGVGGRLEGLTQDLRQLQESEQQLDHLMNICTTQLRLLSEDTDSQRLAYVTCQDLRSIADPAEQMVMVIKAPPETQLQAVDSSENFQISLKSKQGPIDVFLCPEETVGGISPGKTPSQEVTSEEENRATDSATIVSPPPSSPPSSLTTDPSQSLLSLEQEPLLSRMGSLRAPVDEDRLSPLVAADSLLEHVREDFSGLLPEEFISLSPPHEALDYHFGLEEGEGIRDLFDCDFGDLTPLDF
Hepatocyte nuclear factor 6 (Homo sapiens), sequence (Q9UBC0 whole entry, looked up, the tested form may be a part): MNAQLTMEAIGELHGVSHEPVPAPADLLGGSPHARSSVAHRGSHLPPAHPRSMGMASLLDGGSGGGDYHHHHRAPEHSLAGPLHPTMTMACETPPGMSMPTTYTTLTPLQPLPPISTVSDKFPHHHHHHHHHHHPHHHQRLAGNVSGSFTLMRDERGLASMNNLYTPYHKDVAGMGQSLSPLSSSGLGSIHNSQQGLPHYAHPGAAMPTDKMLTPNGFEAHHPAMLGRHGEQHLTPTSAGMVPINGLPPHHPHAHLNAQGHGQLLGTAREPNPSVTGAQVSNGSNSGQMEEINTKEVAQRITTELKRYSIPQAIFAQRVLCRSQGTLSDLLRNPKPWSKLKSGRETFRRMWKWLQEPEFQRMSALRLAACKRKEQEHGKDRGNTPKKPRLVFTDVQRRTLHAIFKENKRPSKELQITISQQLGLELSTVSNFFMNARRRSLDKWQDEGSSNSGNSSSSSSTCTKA
Bile acid receptor (Homo sapiens), sequence (Q96RI1 whole entry, looked up): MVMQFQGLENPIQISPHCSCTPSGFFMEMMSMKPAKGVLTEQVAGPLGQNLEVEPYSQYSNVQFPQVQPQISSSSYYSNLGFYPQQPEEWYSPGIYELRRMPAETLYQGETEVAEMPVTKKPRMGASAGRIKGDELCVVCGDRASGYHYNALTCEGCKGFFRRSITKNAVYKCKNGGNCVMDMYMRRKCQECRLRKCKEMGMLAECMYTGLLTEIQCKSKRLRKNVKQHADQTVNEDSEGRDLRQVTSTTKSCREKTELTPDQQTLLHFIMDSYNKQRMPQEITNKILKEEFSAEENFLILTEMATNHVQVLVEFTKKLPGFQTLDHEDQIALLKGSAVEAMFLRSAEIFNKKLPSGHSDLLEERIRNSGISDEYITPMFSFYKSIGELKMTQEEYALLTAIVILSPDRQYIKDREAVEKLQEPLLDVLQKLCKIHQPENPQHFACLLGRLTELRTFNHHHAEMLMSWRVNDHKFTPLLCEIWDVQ
Hepatocyte nuclear factor 3-beta (Homo sapiens), sequence (Q9Y261 whole entry, looked up): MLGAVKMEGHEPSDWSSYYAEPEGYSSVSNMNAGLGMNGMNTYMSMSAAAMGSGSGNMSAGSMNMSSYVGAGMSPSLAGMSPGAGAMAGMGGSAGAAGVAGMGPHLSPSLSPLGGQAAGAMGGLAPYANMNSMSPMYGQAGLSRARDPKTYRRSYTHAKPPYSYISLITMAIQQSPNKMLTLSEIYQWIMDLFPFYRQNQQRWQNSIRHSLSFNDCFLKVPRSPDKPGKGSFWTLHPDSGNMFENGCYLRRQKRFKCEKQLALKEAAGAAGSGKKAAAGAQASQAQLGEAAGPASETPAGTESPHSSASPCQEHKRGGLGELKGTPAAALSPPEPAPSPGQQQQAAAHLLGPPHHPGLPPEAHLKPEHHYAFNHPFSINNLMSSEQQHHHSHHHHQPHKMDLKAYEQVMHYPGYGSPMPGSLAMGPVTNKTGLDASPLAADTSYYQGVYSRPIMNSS
Hypoxia-inducible factor 1-alpha (Homo sapiens), sequence (Q16665 whole entry, looked up, the tested form may be a part): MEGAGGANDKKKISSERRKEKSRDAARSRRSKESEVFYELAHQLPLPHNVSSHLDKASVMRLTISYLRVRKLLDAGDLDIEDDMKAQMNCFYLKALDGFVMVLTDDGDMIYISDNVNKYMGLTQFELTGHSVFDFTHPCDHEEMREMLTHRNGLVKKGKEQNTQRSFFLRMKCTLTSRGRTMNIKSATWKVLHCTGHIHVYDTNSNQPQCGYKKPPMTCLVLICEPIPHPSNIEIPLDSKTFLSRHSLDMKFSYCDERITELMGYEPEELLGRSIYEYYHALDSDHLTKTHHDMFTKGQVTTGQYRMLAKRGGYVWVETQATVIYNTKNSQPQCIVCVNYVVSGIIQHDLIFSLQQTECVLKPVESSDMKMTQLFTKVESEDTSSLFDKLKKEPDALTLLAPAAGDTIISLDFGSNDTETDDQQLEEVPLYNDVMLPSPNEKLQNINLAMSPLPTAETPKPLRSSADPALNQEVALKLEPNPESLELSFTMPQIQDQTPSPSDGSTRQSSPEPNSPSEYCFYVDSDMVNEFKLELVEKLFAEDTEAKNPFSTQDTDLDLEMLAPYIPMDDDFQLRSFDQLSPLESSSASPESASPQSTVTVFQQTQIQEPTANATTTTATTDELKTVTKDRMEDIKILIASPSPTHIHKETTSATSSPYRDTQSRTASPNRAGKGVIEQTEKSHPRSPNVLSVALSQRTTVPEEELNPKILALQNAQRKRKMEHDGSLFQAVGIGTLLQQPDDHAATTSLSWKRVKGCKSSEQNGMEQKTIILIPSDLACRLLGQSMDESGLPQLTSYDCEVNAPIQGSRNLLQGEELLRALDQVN
Heat shock factor protein 1 (Homo sapiens), sequence (Q00613 whole entry, looked up): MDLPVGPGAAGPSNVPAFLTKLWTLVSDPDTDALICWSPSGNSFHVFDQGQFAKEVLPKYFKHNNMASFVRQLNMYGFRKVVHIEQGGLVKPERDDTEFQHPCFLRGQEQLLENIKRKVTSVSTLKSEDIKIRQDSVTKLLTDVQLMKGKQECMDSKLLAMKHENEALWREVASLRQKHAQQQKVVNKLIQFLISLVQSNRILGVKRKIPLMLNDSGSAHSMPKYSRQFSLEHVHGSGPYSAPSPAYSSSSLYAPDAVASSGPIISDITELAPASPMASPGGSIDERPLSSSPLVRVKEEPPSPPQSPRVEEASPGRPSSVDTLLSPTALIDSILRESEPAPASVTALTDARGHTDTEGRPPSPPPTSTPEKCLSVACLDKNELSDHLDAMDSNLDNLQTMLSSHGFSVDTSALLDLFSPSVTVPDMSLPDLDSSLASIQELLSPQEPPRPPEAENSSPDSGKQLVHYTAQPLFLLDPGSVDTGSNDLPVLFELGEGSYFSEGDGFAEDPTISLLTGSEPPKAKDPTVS

In general, AC50 refers to the concentration at which the activity in the assay is half-maximal. With `O=c1c(O)c(-c2ccc(O)cc2O)oc2cc(O)cc(O)c12`, the call in test [1], in test [2], in test [3], in test [4], in test [5] and in test [7] was inactive. Besides, the result in test [8], in [9], in [10], in test [11], in [12] and in test [13] was inactive. The compound was classed as inactive in test [14], in test [15], in test [16], in test [17] and in [18]. Moreover, the AC50 in test [6] was 650 nM (active).
As to `[Cl][Sc]([Cl])[Cl]`, the call in [1], in test [2], in [3], in test [4], in [5] and in [6] was inactive. The compound was classed as inactive in test [7], in test [8], in test [9], in [10], in test [11] and in test [12]. Further, the compound was classed as inactive in test [13], in test [14], in test [15], in test [16], in test [19] and in test [17]. Further, the result in test [20] and in [18] was inactive.
In the case of `CCNc1nc(NC(C)(C)C)nc(OC)n1`, the call in test [1], in test [2], in test [3], in test [4], in test [5] and in [6] was inactive. Further, the compound was classed as inactive in test [7], in [8], in [9], in test [10], in test [11] and in test [12]. In addition, the compound was classed as inactive in [13], in test [14], in [15], in [16], in test [19] and in test [17]. In addition, the outcome in test [18] was inactive.
